Measurements: the OligoGym collection

Biological target: STX17
Assay: pooled miR-30 sensor sort-seq; sequence = guide strand
Conditions: shRNA
Further: reference of the scale not given here.

Row | Sequence | sensor-assay potency score (higher = more potent)
1 | TTCATCATTAAATTGCTTCTTA | 0.611
2 | TTCTGCAGCATTTTGATCTTGA | 0.632
3 | TATATCTGAGTCAAACTCTGAG | 0.23
4 | TTTGTATCAATTTTCCACCTGT | 0.455
5 | TCAAACTCTGAGAACTAGCTTC | 0.0575
6 | AATGCTGTCAATCTTCTCCTGC | 0.00387
7 | TAGTATGAAATGCTCCACCAAC | -1.07
8 | TTCTTTAACAGGATCTATCATT | -0.828
9 | TTGACATGGTCTGCAATGCTGT | -0.961
10 | TTCTACACATCTCAAGTCCTTA | 0.0253
11 | TACTTCTCAATATTTATCTGGT | 0.329
12 | TTCTTCATCATTAAATTGCTTC | 0.0874

Biological target: STYK1
Assay: as above
Conditions: shRNA

Row | Sequence | sensor-assay potency score (higher = more potent)
13 | TTTAATGGCAGCTTCTAGGCGC | 0.0946
14 | TTGAGTTCTTTGTTCTCTGATA | -1.2
15 | ATCCATAGTCATCACATCCCGC | -0.719
16 | ATAGTCATCACATCCCGCCGAC | -0.512
17 | TTGAGGTCCAGAACGCTGCTGT | 0.125
18 | TTCATGATACTGTACATGGTAT | -0.548
19 | TATGTCTTAGCTCAGGATGTGT | -0.84
20 | ATAGTAACCAACAAAGTTGGGA | 0.0523
21 | TAGAAGAGGCTCTCCACTCTGA | 0.202
22 | TTGTTCTCTGATAAAAAGCCAC | -1.1
23 | TTGAGAATAACACTCTTGGGCT | -0.459
24 | TATTCCTTCATTTCATTCCAAA | -1.26

Biological target: STYX
Assay: as above
Conditions: shRNA

Row | Sequence | sensor-assay potency score (higher = more potent)
25 | TAGAAATTCACACTCTATGATG | -0.976
26 | TGTAGTACAGGTAGCTTGCTTT | -0.453
27 | TAATACAAAATCTTCTTTCTTG | 0.259
28 | TAAATATCTAAATAACTGCTGA | -0.29
29 | TAGGGTAGGTCCACTCCTCGGC | 0.0939
30 | TAAAATTTCCTGCATCTCTCGT | -0.395
31 | TTGCTTTTCATAGCAGATGAAT | -1.47
32 | TTCTTTCTTGAACATAAGCAAA | -1.59
33 | TTTCTGTAGTACAGGTAGCTTG | -1
34 | TTCTGTAGTACAGGTAGCTTGC | -0.197
35 | TTGCTTCAATATTTTGTCGTAT | -0.787
36 | TAGCAGATGAATATGGGCCTAA | -0.352
